# What was measured:
# Experiment in all cases: SPOT peptide array binding signal intensity (averaged, normalized) (arbitrary units (background-subtracted, floor 0; scale differs between SH3 domains)); higher = stronger binding of the SH3 domain to the peptide
# AgAbp1 = target: AgAbp1
# In short: (§1)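 Binding signal refers to normalized, background-subtracted spot intensity averaged over replicates, expressed in arbitrary units that differ between domains. GST-fused SH3 domains from four yeast species were incubated at 10 μg/ml overnight at 4°C on cellulose membranes of synthetic 15-mer peptides with cysteines replaced by serines. Bound protein was detected with anti-GST antibody, an HRP anti-mouse secondary and luminol, and quantified with Genespotter.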
# AgBbc1 = target: AgBbc1
# In short: as §1
# AgBem1-D1 = target: AgBem1-D1
# In short: as §1
# AgBzz1-D1 = target: AgBzz1-D1
# In short: as §1
# AgBzz1-D2 = target: AgBzz1-D2
# In short: as §1
# AgCyk3 = target: AgCyk3
# In short: as §1
# AgFus1 = target: AgFus1
# In short: as §1
# AgHof1 = target: AgHof1
# In short: as §1
# AgHse1 = target: AgHse1
# In short: as §1
# AgLsb1 = target: AgLsb1
# In short: as §1
# AgLsb4 = target: AgLsb4
# In short: as §1
# AgMyo5 = target: AgMyo5
# In short: as §1
# AgNbp2 = target: AgNbp2
# In short: as §1
# AgRvs167 = target: AgRvs167
# In short: as §1
# AgSho1 = target: AgSho1
# In short: as §1
# AgSla1-D1-D2 = target: AgSla1-D1-D2
# In short: as §1
# AgSla1-D3 = target: AgSla1-D3
# In short: as §1
# CaAbp1-D1 = target: CaAbp1-D1
# In short: as §1
# CaAbp1-D2 = target: CaAbp1-D2
# In short: as §1
# CaBbc1 = target: CaBbc1
# In short: as §1
# CaBem1-D1 = target: CaBem1-D1
# In short: as §1
# CaBzz1-D1 = target: CaBzz1-D1
# In short: as §1
# CaBzz1-D2 = target: CaBzz1-D2
# In short: as §1
# CaCyk3 = target: CaCyk3
# In short: as §1
# CaFus1 = target: CaFus1
# In short: as §1
# CaHof1 = target: CaHof1
# In short: as §1
# CaHse1 = target: CaHse1
# In short: as §1
# CaLsb1 = target: CaLsb1
# In short: as §1
# CaLsb4 = target: CaLsb4
# In short: as §1
# CaMyo5 = target: CaMyo5
# In short: as §1
# CaNbp2 = target: CaNbp2
# In short: as §1
# CaRvs167 = target: CaRvs167
# In short: as §1
# CaRvs167-3 = target: CaRvs167-3
# In short: as §1
# CaSho1 = target: CaSho1
# In short: as §1
# CaSla1-D1-D2 = target: CaSla1-D1-D2
# In short: as §1
# CaSla1-D3 = target: CaSla1-D3
# In short: as §1
# ScAbp1 = target: ScAbp1
# In short: as §1
# ScBbc1 = target: ScBbc1
# In short: as §1
# ScBem1-D1 = target: ScBem1-D1
# In short: as §1
# ScBzz1-D1 = target: ScBzz1-D1
# In short: as §1
# ScBzz1-D2 = target: ScBzz1-D2
# In short: as §1
# ScCyk3 = target: ScCyk3
# In short: as §1
# ScFus1 = target: ScFus1
# In short: as §1
# ScHof1 = target: ScHof1
# In short: as §1
# ScHse1 = target: ScHse1
# In short: as §1
# ScLsb1 = target: ScLsb1
# In short: as §1
# ScLsb2 = target: ScLsb2
# In short: as §1
# ScLsb3 = target: ScLsb3
# In short: as §1
# ScLsb4 = target: ScLsb4
# In short: as §1
# ScMyo3 = target: ScMyo3
# In short: as §1
# ScMyo5 = target: ScMyo5
# In short: as §1
# ScNbp2 = target: ScNbp2
# In short: as §1
# ScPex13 = target: ScPex13
# In short: as §1
# ScRvs167 = target: ScRvs167
# In short: as §1
# ScSho1 = target: ScSho1
# In short: as §1
# ScSla1-D1-D2 = target: ScSla1-D1-D2
# In short: as §1
# ScSla1-D3 = target: ScSla1-D3
# In short: as §1
# SpAbp1-D1 = target: SpAbp1-D1
# In short: as §1
# SpBbc1 = target: SpBbc1
# In short: as §1
# SpBzz1-D1 = target: SpBzz1-D1
# In short: as §1
# SpBzz1-D2 = target: SpBzz1-D2
# In short: as §1
# SpCyk3 = target: SpCyk3
# In short: as §1
# SpHof1 = target: SpHof1
# In short: as §1
# SpHof1-2 = target: SpHof1-2
# In short: as §1
# SpHof1-3 = target: SpHof1-3
# In short: as §1
# SpHse1 = target: SpHse1
# In short: as §1
# SpLsb1 = target: SpLsb1
# In short: as §1
# SpLsb4 = target: SpLsb4
# In short: as §1
# SpMyo1 = target: SpMyo1
# In short: as §1
# SpNbp2 = target: SpNbp2
# In short: as §1
# SpPex13 = target: SpPex13
# In short: as §1
# SpRvs167 = target: SpRvs167
# In short: as §1
# SpSla1-D1-D2 = target: SpSla1-D1-D2
# In short: as §1
# SpSla1-D3 = target: SpSla1-D3
# In short: as §1
binder,measurement,setting,value
TYNRTAFQIPGDQSI,SPOT peptide array binding signal intensity,AgAbp1,1
same,SPOT peptide array binding signal intensity,AgBbc1,≤ 0
same,SPOT peptide array binding signal intensity,AgBem1-D1,≤ 0
same,SPOT peptide array binding signal intensity,AgBzz1-D1,60
same,SPOT peptide array binding signal intensity,AgBzz1-D2,≤ 0
same,SPOT peptide array binding signal intensity,AgCyk3,≤ 0
same,SPOT peptide array binding signal intensity,AgFus1,0.5
same,SPOT peptide array binding signal intensity,AgHof1,3.5
same,SPOT peptide array binding signal intensity,AgHse1,≤ 0
same,SPOT peptide array binding signal intensity,AgLsb1,540
same,SPOT peptide array binding signal intensity,AgLsb4,≤ 0
same,SPOT peptide array binding signal intensity,AgMyo5,2.25
same,SPOT peptide array binding signal intensity,AgNbp2,≤ 0
same,SPOT peptide array binding signal intensity,AgRvs167,1
same,SPOT peptide array binding signal intensity,AgSho1,≤ 0
same,SPOT peptide array binding signal intensity,AgSla1-D1-D2,≤ 0
same,SPOT peptide array binding signal intensity,AgSla1-D3,1
same,SPOT peptide array binding signal intensity,CaAbp1-D1,≤ 0
same,SPOT peptide array binding signal intensity,CaAbp1-D2,≤ 0
same,SPOT peptide array binding signal intensity,CaBbc1,1
same,SPOT peptide array binding signal intensity,CaBem1-D1,≤ 0
same,SPOT peptide array binding signal intensity,CaBzz1-D1,60.5
same,SPOT peptide array binding signal intensity,CaBzz1-D2,43.5
same,SPOT peptide array binding signal intensity,CaCyk3,1
same,SPOT peptide array binding signal intensity,CaFus1,≤ 0
same,SPOT peptide array binding signal intensity,CaHof1,0.5
same,SPOT peptide array binding signal intensity,CaHse1,2.5
same,SPOT peptide array binding signal intensity,CaLsb1,207
same,SPOT peptide array binding signal intensity,CaLsb4,≤ 0
same,SPOT peptide array binding signal intensity,CaMyo5,≤ 0
same,SPOT peptide array binding signal intensity,CaNbp2,≤ 0
same,SPOT peptide array binding signal intensity,CaRvs167,2.33
same,SPOT peptide array binding signal intensity,CaRvs167-3,0.5
same,SPOT peptide array binding signal intensity,CaSho1,≤ 0
same,SPOT peptide array binding signal intensity,CaSla1-D1-D2,≤ 0
same,SPOT peptide array binding signal intensity,CaSla1-D3,1.5
same,SPOT peptide array binding signal intensity,ScAbp1,≤ 0
same,SPOT peptide array binding signal intensity,ScBbc1,2.5
same,SPOT peptide array binding signal intensity,ScBem1-D1,11
same,SPOT peptide array binding signal intensity,ScBzz1-D1,40
same,SPOT peptide array binding signal intensity,ScBzz1-D2,13.5
same,SPOT peptide array binding signal intensity,ScCyk3,≤ 0
same,SPOT peptide array binding signal intensity,ScFus1,≤ 0
same,SPOT peptide array binding signal intensity,ScHof1,≤ 0
same,SPOT peptide array binding signal intensity,ScHse1,≤ 0
same,SPOT peptide array binding signal intensity,ScLsb1,142
same,SPOT peptide array binding signal intensity,ScLsb2,661
same,SPOT peptide array binding signal intensity,ScLsb3,≤ 0
same,SPOT peptide array binding signal intensity,ScLsb4,11.5
same,SPOT peptide array binding signal intensity,ScMyo3,3
same,SPOT peptide array binding signal intensity,ScMyo5,8.5
same,SPOT peptide array binding signal intensity,ScNbp2,≤ 0
same,SPOT peptide array binding signal intensity,ScPex13,≤ 0
same,SPOT peptide array binding signal intensity,ScRvs167,≤ 0
same,SPOT peptide array binding signal intensity,ScSho1,≤ 0
same,SPOT peptide array binding signal intensity,ScSla1-D1-D2,≤ 0
same,SPOT peptide array binding signal intensity,ScSla1-D3,0.5
same,SPOT peptide array binding signal intensity,SpAbp1-D1,≤ 0
same,SPOT peptide array binding signal intensity,SpBbc1,0.5
same,SPOT peptide array binding signal intensity,SpBzz1-D1,70
LLLLFVPDSPYDPAI,SPOT peptide array binding signal intensity,AgAbp1,1
same,SPOT peptide array binding signal intensity,AgBbc1,0.75
same,SPOT peptide array binding signal intensity,AgBem1-D1,27
same,SPOT peptide array binding signal intensity,AgBzz1-D1,17.5
same,SPOT peptide array binding signal intensity,AgBzz1-D2,20.5
same,SPOT peptide array binding signal intensity,AgCyk3,3
same,SPOT peptide array binding signal intensity,AgFus1,2370
same,SPOT peptide array binding signal intensity,AgHof1,2.25
same,SPOT peptide array binding signal intensity,AgHse1,277
same,SPOT peptide array binding signal intensity,AgLsb1,≤ 0
same,SPOT peptide array binding signal intensity,AgLsb4,636
same,SPOT peptide array binding signal intensity,AgMyo5,1
same,SPOT peptide array binding signal intensity,AgNbp2,63
same,SPOT peptide array binding signal intensity,AgRvs167,1.67
same,SPOT peptide array binding signal intensity,AgSho1,212
same,SPOT peptide array binding signal intensity,AgSla1-D1-D2,≤ 0
same,SPOT peptide array binding signal intensity,AgSla1-D3,0.5
same,SPOT peptide array binding signal intensity,CaAbp1-D1,11
same,SPOT peptide array binding signal intensity,CaAbp1-D2,1
same,SPOT peptide array binding signal intensity,CaBbc1,≤ 0
same,SPOT peptide array binding signal intensity,CaBem1-D1,≤ 0
same,SPOT peptide array binding signal intensity,CaBzz1-D1,43.5
same,SPOT peptide array binding signal intensity,CaBzz1-D2,19.5
same,SPOT peptide array binding signal intensity,CaCyk3,1
same,SPOT peptide array binding signal intensity,CaFus1,5080
same,SPOT peptide array binding signal intensity,CaHof1,66.8
same,SPOT peptide array binding signal intensity,CaHse1,92
same,SPOT peptide array binding signal intensity,CaLsb1,1.5
same,SPOT peptide array binding signal intensity,CaLsb4,≤ 0
same,SPOT peptide array binding signal intensity,CaMyo5,6.25
same,SPOT peptide array binding signal intensity,CaNbp2,264
same,SPOT peptide array binding signal intensity,CaRvs167,15.8
same,SPOT peptide array binding signal intensity,CaRvs167-3,3.5
same,SPOT peptide array binding signal intensity,CaSho1,611
same,SPOT peptide array binding signal intensity,CaSla1-D1-D2,6.5
same,SPOT peptide array binding signal intensity,CaSla1-D3,11.5
same,SPOT peptide array binding signal intensity,ScAbp1,≤ 0
same,SPOT peptide array binding signal intensity,ScBbc1,0.25
same,SPOT peptide array binding signal intensity,ScBem1-D1,7
same,SPOT peptide array binding signal intensity,ScBzz1-D1,31
same,SPOT peptide array binding signal intensity,ScBzz1-D2,7
same,SPOT peptide array binding signal intensity,ScCyk3,37
same,SPOT peptide array binding signal intensity,ScFus1,1060
same,SPOT peptide array binding signal intensity,ScHof1,2.25
same,SPOT peptide array binding signal intensity,ScHse1,662
same,SPOT peptide array binding signal intensity,ScLsb1,≤ 0
same,SPOT peptide array binding signal intensity,ScLsb2,≤ 0
same,SPOT peptide array binding signal intensity,ScLsb3,≤ 0
same,SPOT peptide array binding signal intensity,ScLsb4,1
same,SPOT peptide array binding signal intensity,ScMyo3,≤ 0
same,SPOT peptide array binding signal intensity,ScMyo5,≤ 0
same,SPOT peptide array binding signal intensity,ScNbp2,74
same,SPOT peptide array binding signal intensity,ScPex13,0.25
same,SPOT peptide array binding signal intensity,ScRvs167,0.333
same,SPOT peptide array binding signal intensity,ScSho1,1530
same,SPOT peptide array binding signal intensity,ScSla1-D1-D2,≤ 0
same,SPOT peptide array binding signal intensity,ScSla1-D3,27.5
same,SPOT peptide array binding signal intensity,SpAbp1-D1,1
same,SPOT peptide array binding signal intensity,SpBbc1,≤ 0
same,SPOT peptide array binding signal intensity,SpBzz1-D1,26
same,SPOT peptide array binding signal intensity,SpBzz1-D2,1.5
same,SPOT peptide array binding signal intensity,SpCyk3,25
same,SPOT peptide array binding signal intensity,SpHof1,6.25
same,SPOT peptide array binding signal intensity,SpHof1-2,5.5
same,SPOT peptide array binding signal intensity,SpHof1-3,85.5
same,SPOT peptide array binding signal intensity,SpHse1,1440
same,SPOT peptide array binding signal intensity,SpLsb1,≤ 0
same,SPOT peptide array binding signal intensity,SpLsb4,2
same,SPOT peptide array binding signal intensity,SpMyo1,3
same,SPOT peptide array binding signal intensity,SpNbp2,195
same,SPOT peptide array binding signal intensity,SpPex13,20
same,SPOT peptide array binding signal intensity,SpRvs167,≤ 0
same,SPOT peptide array binding signal intensity,SpSla1-D1-D2,3
same,SPOT peptide array binding signal intensity,SpSla1-D3,1

# Source: the supplement of paper PMC4466140
